According to PubChem BioAssay (EPA / NIEHS):
Inconclusive results are not listed. Active and inactive are the calls of the source. Rule for the calls: active = hit-call score of the fitted dose curve at least 0.9, where 1 is the maximum; inconclusive = response in the unintended direction; inactive = score below 0.9.

What was measured:
[1] = molecular target: rat Mineralocorticoid Receptor (MR), Nr3c2 (gene 25672) (UniProt P22199); assay: NVS_NR_rMR: NovaScreen (NVS) Nuclear Receptor Binding Assay for rat Mineralocorticoid Receptor (MR) (AID 2283355)
Sequence of rat Mineralocorticoid Receptor (MR), Nr3c2 (gene 25672) (P22199 whole entry, looked up): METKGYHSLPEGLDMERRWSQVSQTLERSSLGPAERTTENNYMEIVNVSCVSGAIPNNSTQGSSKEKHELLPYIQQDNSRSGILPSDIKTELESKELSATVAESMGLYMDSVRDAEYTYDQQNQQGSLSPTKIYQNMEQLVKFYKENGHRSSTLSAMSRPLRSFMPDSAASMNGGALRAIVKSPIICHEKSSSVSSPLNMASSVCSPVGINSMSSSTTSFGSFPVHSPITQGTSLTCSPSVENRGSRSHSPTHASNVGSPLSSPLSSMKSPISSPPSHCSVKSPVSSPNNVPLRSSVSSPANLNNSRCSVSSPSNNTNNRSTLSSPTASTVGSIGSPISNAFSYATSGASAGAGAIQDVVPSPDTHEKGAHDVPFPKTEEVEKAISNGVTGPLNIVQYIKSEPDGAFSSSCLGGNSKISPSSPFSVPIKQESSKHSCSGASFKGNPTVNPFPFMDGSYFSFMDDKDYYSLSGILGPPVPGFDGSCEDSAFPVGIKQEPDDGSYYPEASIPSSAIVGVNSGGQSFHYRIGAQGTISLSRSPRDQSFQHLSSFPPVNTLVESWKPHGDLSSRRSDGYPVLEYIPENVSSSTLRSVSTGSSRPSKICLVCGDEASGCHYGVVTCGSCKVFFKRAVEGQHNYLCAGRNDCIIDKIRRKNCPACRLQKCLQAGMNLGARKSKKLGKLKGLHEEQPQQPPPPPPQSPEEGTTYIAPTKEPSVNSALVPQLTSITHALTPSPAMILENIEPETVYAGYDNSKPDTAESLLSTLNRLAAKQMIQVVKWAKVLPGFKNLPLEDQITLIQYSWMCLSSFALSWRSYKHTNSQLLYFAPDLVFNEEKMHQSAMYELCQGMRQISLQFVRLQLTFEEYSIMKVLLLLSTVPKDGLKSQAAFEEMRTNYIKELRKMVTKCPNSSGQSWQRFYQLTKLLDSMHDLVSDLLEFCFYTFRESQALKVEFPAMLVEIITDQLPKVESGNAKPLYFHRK
Method in brief: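 Primary HTS ran in duplicate at a single 25 uM concentration, with concentration-series follow-up for actives. Receptor source: adrenalectomized rat brain supernatant, cell-free. Radioligand displacement read by scintillation at 24 h, relative to DMSO baseline.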

[2] = molecular target: Estrogen receptor beta (Homo sapiens) (UniProt Q92731); assay: OT_ER_ERbERb_0480: Odyssey Thera (OT) 8-hour HEK293T Protein-Complementation Assay for Estrogen Receptor-beta/-beta Homodimer (AID 2283357);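 note: active means signal gain over DMSO baseline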
Sequence of Estrogen receptor beta (Homo sapiens) (Q92731 whole entry, looked up, the tested form may be a part): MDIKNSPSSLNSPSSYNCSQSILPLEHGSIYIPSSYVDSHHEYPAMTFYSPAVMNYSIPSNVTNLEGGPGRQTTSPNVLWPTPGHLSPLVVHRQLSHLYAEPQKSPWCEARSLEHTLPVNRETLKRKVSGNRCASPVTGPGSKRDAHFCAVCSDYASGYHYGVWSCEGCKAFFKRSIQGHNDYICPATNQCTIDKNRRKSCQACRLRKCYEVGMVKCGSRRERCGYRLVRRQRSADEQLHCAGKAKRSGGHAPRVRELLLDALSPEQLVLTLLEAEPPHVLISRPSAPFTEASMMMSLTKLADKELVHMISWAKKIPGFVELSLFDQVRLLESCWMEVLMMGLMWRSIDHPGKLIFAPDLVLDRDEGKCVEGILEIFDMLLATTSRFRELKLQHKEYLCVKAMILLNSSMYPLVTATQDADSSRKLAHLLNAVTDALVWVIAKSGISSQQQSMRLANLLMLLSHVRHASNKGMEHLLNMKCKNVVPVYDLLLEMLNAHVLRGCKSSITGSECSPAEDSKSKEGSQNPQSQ
Method in brief: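 ER-beta LBD homodimer PCA stably expressed in HEK293T; 8 h compound exposure, then formaldehyde fixation and Draq5 staining. Gain in nuclear/cytoplasmic fluorescence intensity versus DMSO vehicle, read on laser scanning cytometer.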

[3] = molecular target: human Adenosine Transporter (Adot), SLC29A1 (gene 2030) (UniProt Q99808); assay: NVS_TR_hAdoT: NovaScreen (NVS) Transporter Assay for human Adenosine Transporter (Adot) (AID 2283368)
Method in brief: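 Binding displacement on U937 extracted protein, read 1 h post-dose by filtration and scintillation counting. Primary duplicate test at 25 uM, then singleton concentration series with 50 uM top; DMSO baseline.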

[4] = molecular target: Peroxisome proliferator-activated receptor gamma (Homo sapiens) (UniProt P37231); assay: NVS_NR_hPPARg: NovaScreen (NVS) Nuclear Receptor Binding Assay for human Peroxisome Proliferator-activated Receptor gamma (PPARg) (AID 2283370)
Sequence of Peroxisome proliferator-activated receptor gamma (Homo sapiens) (P37231 whole entry, looked up): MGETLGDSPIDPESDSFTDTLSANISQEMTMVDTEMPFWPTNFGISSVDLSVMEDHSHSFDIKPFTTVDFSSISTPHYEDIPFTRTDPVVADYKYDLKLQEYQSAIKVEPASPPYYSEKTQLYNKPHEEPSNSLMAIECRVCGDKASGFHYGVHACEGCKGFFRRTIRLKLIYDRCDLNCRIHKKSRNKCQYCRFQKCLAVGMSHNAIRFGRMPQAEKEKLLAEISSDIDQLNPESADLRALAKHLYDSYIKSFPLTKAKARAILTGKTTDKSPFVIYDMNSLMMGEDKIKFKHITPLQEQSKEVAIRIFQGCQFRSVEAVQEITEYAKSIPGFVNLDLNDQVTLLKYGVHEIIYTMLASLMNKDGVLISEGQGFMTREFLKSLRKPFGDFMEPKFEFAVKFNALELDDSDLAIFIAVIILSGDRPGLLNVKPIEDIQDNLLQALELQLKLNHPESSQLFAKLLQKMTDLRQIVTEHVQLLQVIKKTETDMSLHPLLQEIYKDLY
Method in brief: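 Cell-free binding to extracted PPARg protein, read by fluorescence polarization 2 h after dosing; loss of signal relative to DMSO baseline marks displacement. Primary screen in duplicate at 25 uM, actives retested in concentration series.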

[5] = molecular target: Estrogen receptor beta (Homo sapiens) (UniProt Q92731); assay: OT_ER_ERbERb_1440: Odyssey Thera (OT) 24-hour HEK293T Protein-Complementation Assay for Estrogen Receptor-beta/-beta Homodimer (AID 2283380);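 note: scored as signal increase over DMSO baseline for both agonists and antagonists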
Method in brief: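 Fluorescence increase, nuclear for agonists or whole-cell for antagonists, relative to DMSO vehicle, quantified by laser scanning cytometer after fixation and Draq5 staining. Readout from 24 h treatment of HEK293T cells carrying complementation-paired ER beta LBD (aa 310-547).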

[6] = molecular target: Estrogen receptor (Homo sapiens) + Estrogen receptor beta (Homo sapiens) (UniProt P03372+Q92731); assay: OT_ER_ERaERb_1440: Odyssey Thera (OT) 24-hour HEK293T Protein-Complementation Assay for Estrogen Receptor-alpha/-beta Homodimer (AID 2283356);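 note: heteromer of ER alpha and ER beta binding domains; hits raise reporter fluorescence and both agonists and antagonists give an increase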
Sequence of Estrogen receptor (Homo sapiens) + Estrogen receptor beta (Homo sapiens) (P03372 whole entry, looked up, the tested form may be a part): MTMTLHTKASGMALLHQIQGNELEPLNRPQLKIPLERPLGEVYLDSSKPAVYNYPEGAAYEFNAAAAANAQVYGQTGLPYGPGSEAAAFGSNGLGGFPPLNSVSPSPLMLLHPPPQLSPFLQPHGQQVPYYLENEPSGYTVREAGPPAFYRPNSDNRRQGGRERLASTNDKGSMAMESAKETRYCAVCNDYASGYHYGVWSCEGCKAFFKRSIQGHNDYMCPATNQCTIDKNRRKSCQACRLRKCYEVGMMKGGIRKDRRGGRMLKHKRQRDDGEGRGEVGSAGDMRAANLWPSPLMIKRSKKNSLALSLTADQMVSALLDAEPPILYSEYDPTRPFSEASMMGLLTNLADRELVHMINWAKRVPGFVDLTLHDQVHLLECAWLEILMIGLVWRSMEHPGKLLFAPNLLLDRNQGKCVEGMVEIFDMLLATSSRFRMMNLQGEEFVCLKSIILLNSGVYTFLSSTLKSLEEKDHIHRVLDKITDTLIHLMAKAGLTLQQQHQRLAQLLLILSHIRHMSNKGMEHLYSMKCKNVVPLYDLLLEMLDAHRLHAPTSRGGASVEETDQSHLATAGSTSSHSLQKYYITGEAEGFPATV
Sequence of Estrogen receptor (Homo sapiens) + Estrogen receptor beta (Homo sapiens) (Q92731 whole entry, looked up, the tested form may be a part): as the sequence (Q92731 whole entry, looked up, the tested form may be a part) above
Method in brief: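 HEK293T cells stably expressing a PCA pair of ERα LBD (aa 310-547) and ERβ LBD (aa 263-489) were dosed for 24 h. Fluorescence intensity increase versus DMSO vehicle was fitted as gain-of-signal.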

[7] = molecular target: human Peroxisome Proliferator-activated Receptor alpha (PPARa), PPARA (gene 5465) (UniProt Q07869); assay: NVS_NR_hPPARa: NovaScreen (NVS) Nuclear Receptor Binding Assay for human Peroxisome Proliferator-activated Receptor alpha (PPARa) (AID 2283359);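 note: activity means loss of TR-FRET signal versus DMSO baseline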
Method in brief: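 Loss of TR-FRET binding signal relative to DMSO was measured 1 h after chemical addition to extracted receptor protein. Chemicals were first tested in duplicate at 25 uM, and actives were followed up in concentration series.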

[8] = molecular target: guinea pig Sigma Receptor, Non-selective Binding, SIGMAR1 (gene 100135589) (UniProt Q60492); assay: NVS_OR_gSIGMA_NonSelective: NovaScreen (NVS) Nuclear Receptor Binding Assay for guinea pig Sigma Receptor, Non-selective Binding (AID 2283367)
Sequence of guinea pig Sigma Receptor, Non-selective Binding, SIGMAR1 (gene 100135589) (Q60492 whole entry, looked up): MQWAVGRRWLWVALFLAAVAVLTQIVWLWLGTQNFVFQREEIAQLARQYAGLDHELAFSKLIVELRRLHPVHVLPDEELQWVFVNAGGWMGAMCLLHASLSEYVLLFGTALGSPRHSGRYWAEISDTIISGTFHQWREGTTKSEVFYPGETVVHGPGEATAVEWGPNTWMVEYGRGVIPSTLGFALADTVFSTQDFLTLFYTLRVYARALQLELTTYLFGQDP
Method in brief: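 Guinea pig brain membrane sigma sites were labelled with a radioligand, and bound radioactivity was counted after filtration 1 h post-dose. Compounds were screened at 25 uM in duplicate, then retested as concentration series when active.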

[9] = test system: rat Norepinephrine Transporter (NET), gene 83511; assay: NVS_TR_rNET: NovaScreen (NVS) Transporter Assay for rat Norepinephrine Transporter (NET) (AID 2283373)
Method in brief: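 Competitive radioligand displacement at the rat NET using forebrain membrane preparations, 1 h incubation, filter-based scintillation readout. Primary testing in duplicate at a single 25 uM concentration; confirmed actives retested across concentrations.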

[10] = molecular target: rat Serotonin Transporter (SERT), Slc6a4 (gene 25553) (UniProt P31652); assay: NVS_TR_rSERT: NovaScreen (NVS) Transporter Assay for rat Serotonin Transporter (SERT) (AID 2283375)
Method in brief: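 Rat forebrain membranes were incubated with test chemical for 1 hour; radioligand binding to SERT was measured by filter-based scintillation counting. Primary screen ran in duplicate at 25 uM, with actives followed up in concentration series; DMSO served as negative control.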

[11] = molecular target: Retinoic acid receptor alpha (Homo sapiens) (UniProt P10276); assay: NVS_NR_hRARa_Agonist: NovaScreen (NVS) Nuclear Receptor Binding Assay for human Retinoic Acid Alpha Receptor Agonism (RAR) (AID 2283361)
Method in brief: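 Agonist-mode TR-FRET binding format using extracted protein, measured at 2 h post-dosing. Initial duplicate single-point screen at 25 uM preceded concentration series for actives; activity was normalized to DMSO baseline.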

[12] = molecular target: human Thyroid Receptor Alpha (TRa), THRA (gene 7067) (UniProt P10827); assay: NVS_NR_hTRa_Antagonist: NovaScreen (NVS) Nuclear Receptor Binding Assay for human Thyroid Receptor Alpha Antagonism (TRa) (AID 2283362);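 note: activity is loss of signal relative to DMSO baseline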
Method in brief: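 Cell-free binding assay on extracted receptor protein, read 1 h after chemical dosing by AlphaLISA chemiluminescence; loss of signal relative to DMSO baseline marks antagonism. Primary screen ran in duplicate at 25 uM, with concentration series for actives.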

[13] = molecular target: Glucocorticoid receptor (Homo sapiens) (UniProt P04150); assay: NVS_NR_hGR: NovaScreen (NVS) Nuclear Receptor Binding Assay for human Glucocorticoid Receptor (GR) (AID 2283363)
Method in brief: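 Compounds first tested in duplicate at 25 uM, actives followed up in concentration series. Binding to extracted GR protein measured as competitive radioligand displacement, filter scintillation read 16 h post-dosing, normalised to DMSO.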

[14] = test system: guinea pig Dopamine Transporter (DAT), gene 100714898; assay: NVS_TR_gDAT: NovaScreen (NVS) Transporter Assay for guinea pig Dopamine Transporter (DAT) (AID 2283369);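 note: active compounds lower bound radioligand signal relative to DMSO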
Method in brief: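 Guinea pig striatal membranes; radioligand displacement measured by filter-based scintillation counting 2 h after dosing. Initial duplicate screen at 25 uM, then concentration-response up to 50 uM for hits; loss of signal versus DMSO baseline.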

[15] = molecular target: human Serotonin Transporter (SERT), SLC6A4 (gene 6532) (UniProt P31645); assay: NVS_TR_hSERT: NovaScreen (NVS) Transporter Assay for human Serotonin Transporter (SERT) (AID 2283372)
Method in brief: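 Human platelet membrane preparation; displacement of radioligand from serotonin transporter measured after 1 h by filtration and scintillation counting. Single 25 uM duplicate screen, then concentration series for actives, with DMSO as negative baseline.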

[16] = molecular target: mouse Estrogen Receptor alpha (Era), Esr1 (gene 13982) (UniProt P19785); assay: NVS_NR_mERa: NovaScreen (NVS) Nuclear Receptor Binding Assay for mouse Estrogen Receptor alpha (Era) (AID 2283378);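 note: hit means loss of bound radioligand signal relative to DMSO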
Sequence of mouse Estrogen Receptor alpha (Era), Esr1 (gene 13982) (P19785 whole entry, looked up): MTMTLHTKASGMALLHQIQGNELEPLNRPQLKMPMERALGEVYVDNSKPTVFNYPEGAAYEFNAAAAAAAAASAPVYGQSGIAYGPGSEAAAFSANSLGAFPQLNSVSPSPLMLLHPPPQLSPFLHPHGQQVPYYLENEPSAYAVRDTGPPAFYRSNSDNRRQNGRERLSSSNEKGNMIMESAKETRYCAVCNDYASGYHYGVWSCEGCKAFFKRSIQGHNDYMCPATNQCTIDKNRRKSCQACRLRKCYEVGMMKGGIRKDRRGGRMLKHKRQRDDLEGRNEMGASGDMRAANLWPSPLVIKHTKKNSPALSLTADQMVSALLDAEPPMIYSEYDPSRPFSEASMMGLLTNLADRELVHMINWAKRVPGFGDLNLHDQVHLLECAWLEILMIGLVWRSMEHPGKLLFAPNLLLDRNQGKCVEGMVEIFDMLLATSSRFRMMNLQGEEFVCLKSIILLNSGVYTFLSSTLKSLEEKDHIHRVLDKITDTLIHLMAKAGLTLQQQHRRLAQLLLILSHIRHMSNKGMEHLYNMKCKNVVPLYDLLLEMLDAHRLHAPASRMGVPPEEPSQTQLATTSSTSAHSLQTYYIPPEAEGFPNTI
Method in brief: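 Cell-free radioligand binding with extracted mouse Era protein; competitive displacement of radiolabelled ligand, read by filter-based scintillation counting 18 hours after dosing. Loss of signal versus DMSO baseline taken as binding; single screening concentration 25 uM, actives followed in concentration series.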

[17] = molecular target: Nuclear receptor subfamily 1 group I member 2 (Homo sapiens) (UniProt O75469); assay: NVS_NR_hPXR: NovaScreen (NVS) Nuclear Receptor Binding Assay for human Pregnane X Receptor (PXR) (AID 2283365);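 note: a drop in FRET signal versus DMSO baseline means the compound binds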
Sequence of Nuclear receptor subfamily 1 group I member 2 (Homo sapiens) (O75469 whole entry, looked up): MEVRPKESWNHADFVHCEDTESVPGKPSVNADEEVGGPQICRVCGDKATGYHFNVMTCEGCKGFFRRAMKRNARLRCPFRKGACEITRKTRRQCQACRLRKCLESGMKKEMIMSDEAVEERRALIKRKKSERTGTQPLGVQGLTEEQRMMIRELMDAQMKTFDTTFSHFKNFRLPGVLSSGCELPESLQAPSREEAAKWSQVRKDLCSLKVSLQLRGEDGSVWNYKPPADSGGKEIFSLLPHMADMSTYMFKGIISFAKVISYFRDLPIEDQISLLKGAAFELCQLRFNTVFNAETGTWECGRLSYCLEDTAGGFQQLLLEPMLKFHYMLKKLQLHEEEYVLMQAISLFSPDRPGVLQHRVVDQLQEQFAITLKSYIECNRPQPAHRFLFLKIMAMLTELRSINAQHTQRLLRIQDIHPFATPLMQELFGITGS
Method in brief: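 Cell-free binding assay with extracted human PXR protein, read by TR-FRET 2 h after dosing; loss of signal relative to DMSO baseline indicates binding. Primary screen at 25 uM in duplicate, actives retested in concentration series.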

[18] = molecular target: Agonist Androgen Response Element (ARE), AR (gene 367) (UniProt P10275); assay: OT_AR_ARELUC_AG_1440: Odyssey Thera (OT) 24-hour CHO-K1 Luciferase Assay for Agonist Androgen Response Element (ARE) (AID 2283379)
Method in brief: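 Readout: luciferase bioluminescence from CHO-K1 ARE-luc cells, measured 24 h post-dosing; agonism = increased mean luminescence vs DMSO controls, fitted in positive direction.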

[19] = molecular target: Retinoic acid receptor alpha (Homo sapiens) (UniProt P10276); assay: NVS_NR_hRAR_Antagonist: NovaScreen (NVS) Nuclear Receptor Binding Assay for human Retinoic Acid Alpha Receptor Antagonism (RAR) (AID 2283358)
Method in brief: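 RARalpha antagonism was read by TR-FRET as loss of binding signal versus DMSO, 2 h after chemical addition, in a biochemical format. Single-concentration duplicates (25 uM) were run first, and actives were retested in concentration series.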

[20] = molecular target: human Norepinephrine Transporter (NET), SLC6A2 (gene 6530) (UniProt P23975); assay: NVS_TR_hNET: NovaScreen (NVS) Transporter Assay for human Norepinephrine Transporter (NET) (AID 2283377);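 note: cell-free membrane protein extracted from CHO cells expressing human NET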
Sequence of human Norepinephrine Transporter (NET), SLC6A2 (gene 6530) (P23975 whole entry, looked up): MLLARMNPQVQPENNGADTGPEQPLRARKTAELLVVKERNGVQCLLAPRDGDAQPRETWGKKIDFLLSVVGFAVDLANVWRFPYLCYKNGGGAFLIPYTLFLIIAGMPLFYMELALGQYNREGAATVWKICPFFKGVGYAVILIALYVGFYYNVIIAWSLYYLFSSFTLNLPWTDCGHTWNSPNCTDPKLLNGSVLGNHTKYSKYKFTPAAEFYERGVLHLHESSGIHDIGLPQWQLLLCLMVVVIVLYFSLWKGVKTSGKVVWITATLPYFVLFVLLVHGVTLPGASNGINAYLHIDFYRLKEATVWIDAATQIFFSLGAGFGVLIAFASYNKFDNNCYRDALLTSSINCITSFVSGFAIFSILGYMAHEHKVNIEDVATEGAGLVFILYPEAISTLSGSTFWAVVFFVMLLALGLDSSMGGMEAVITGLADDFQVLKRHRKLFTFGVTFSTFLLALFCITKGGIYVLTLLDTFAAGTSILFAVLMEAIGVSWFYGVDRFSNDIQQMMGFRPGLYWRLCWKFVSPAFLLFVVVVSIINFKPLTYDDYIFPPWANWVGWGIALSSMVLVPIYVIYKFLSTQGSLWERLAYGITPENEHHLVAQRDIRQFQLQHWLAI
Method in brief: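 Single-concentration duplicate screen at 25 uM, then concentration-response for actives; displacement of specific radioligand from human NET in CHO membrane extracts, filter-based scintillation detection at 1 h relative to DMSO.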

Measured: AC50

C[C@]12C=CC(=O)C=C1CC[C@@H]1[C@@H]2C(=O)C[C@@]2(C)[C@H]1CC[C@]2(O)C(=O)CO
active: [1] 0.178 µM | [3] 14.1 µM
inactive: [2] | [4] | [5]

Oc1ccc2c(c1)OC[C@@H](N1CCC(O)(c3ccc(F)cc3)CC1)[C@H]2O
inactive: [6] | [2] | [7] | [8] | [9] | [10] | [5]

CCCCOC(=O)CCCCCCCCC(=O)OCCCC
inactive: [6] | [2] | [7] | [11] | [12] | [5]

CCOC(=O)CCC(=O)OCC
active: [1] 25 µM | [14] 6.93 µM
inactive: [6] | [2] | [13] | [15] | [16] | [5]

CC(C)c1ccc(C(=O)N=C(N)N)cc1S(C)(=O)=O
inactive: [6] | [2] | [17] | [4] | [5]

Cc1cccc(C)c1O
inactive: [6] | [2] | [17] | [4] | [18] | [5]

CC1=C(/C=C/C(C)=C/C=C/C(C)=C/CO)C(C)(C)CCC1
inactive: [6] | [2] | [19] | [7] | [11] | [4] | [20] | [5]

CCc1c(C(=O)NN2CCCCC2)nn(-c2ccc(Cl)cc2Cl)c1-c1ccc(Br)cc1
inactive: [6] | [2] | [19] | [14] | [5]

c1cc(-c2ccncc2)ccn1
inactive: [6] | [2] | [3]

CC(C)(C)c1cc(O)c(C(C)(C)C)cc1O
inactive: [6] | [2] | [20] | [16] | [5]
active: [8] 5.75 µM

CCCCCCCCCCO
inactive: [6] | [2] | [7] | [5]

CCCCCCCCCCCCCO
inactive: [6] | [2] | [4] | [5]

CCOC(=O)C(C)(C)Oc1ccc(Cl)cc1
inactive: [6] | [2] | [12] | [13] | [4] | [5]

O=c1[nH]cc(F)c(=O)[nH]1
inactive: [1] | [6] | [2] | [5]

Cc1c(C(=O)O)c(O)cc2c1C(=O)c1c(O)c([C@@H]3O[C@H](CO)[C@@H](O)[C@H](O)[C@H]3O)c(O)c(O)c1C2=O
inactive: [6] | [2] | [14] | [10] | [5]
active: [12] 17.3 µM

Nc1nc(N)c2nc(CNc3ccc(C(=O)N[C@@H](CCC(=O)O)C(=O)O)cc3)cnc2n1
inactive: [6] | [2] | [3] | [20] | [5]

NCC1(Cc2noc(=O)[nH]2)CCCCC1
inactive: [6] | [2]

COc1cc(-c2nc(NC(=O)c3cc4cc(C)cc(C)c4n3CC(=O)O)sc2CCC2CCCCC2)c(OC)cc1Cl
inactive: [6] | [2] | [13] | [5]
active: [4] 0.181 µM

CCCCCCCC=O
inactive: [6] | [2] | [7] | [5]

CCCCCC(=O)O
inactive: [6] | [2] | [10] | [18] | [5]

Cc1ccc(C(C)C)c(O)c1
inactive: [6] | [7] | [8] | [14] | [5]
active: [2] 33.9 µM

CC(=O)OCCOCCOCCOC(C)=O
inactive: [6] | [2] | [5]
active: [17] 33.4 µM

CNC(=O)[C@H]1O[C@@H](n2cnc3c(NCc4cc(Cl)ccc4OCc4cc(C)no4)ncnc32)[C@H](O)[C@@H]1N
inactive: [6] | [2] | [17] | [18] | [5]
active: [8] 9.75 µM

Cc1cccc([N+](=O)[O-])c1C
inactive: [6] | [2] | [8] | [18] | [5]

O=c1c(O)c(-c2ccc(O)c(O)c2)oc2cc(O)cc(O)c12
inactive: [7]
active: [6] 24.8 µM | [2] 2.32 µM | [4] 33.1 µM | [5] 19.2 µM

CCCCCCC(=O)OCC
inactive: [6] | [2] | [8] | [16] | [5]

Cc1nc(-c2ccc3c(c2)CCN(CCC2CCC(NC(=O)/C=C/c4ccc(F)cc4)CC2)CC3)no1 (stereo unspecified)
inactive: [6] | [2] | [12] | [17] | [18] | [5]
active: [8] 1.03 µM | [15] 68 nM | [10] 201 nM

CCCCN(CCCC)CCCC
inactive: [6] | [2] | [5]

Clc1cc(Cl)c(Cl)cc1Cl
inactive: [6] | [2] | [5]

Nc1ccccc1N
inactive: [6] | [5]

C[Si]1(C)O[Si](C)(C)O[Si](C)(C)O[Si](C)(C)O1
inactive: [6] | [2] | [16] | [5]
